CYP2C19 inh: blockers of cytochrome P450 2C19 activity – biochemical, luminescence, ADME assay, primary screen | P33261 | CYP2C19 Supersomes, luciferin-H EGE luminescence, 30 min | inhibition, % at 5 µM | hit rate 21% among 96,000 | AID 778, 2007;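 active means CYP2C19 inhibition above a set limit at 5 µM in the primary screen, cut at about 50% in these data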;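 further: plate controls were negative control wells for no effect and 2.5 mM tranylcypromine positive control for full effect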
PostGolgi yeast: phenotypic screen on post-Golgi transport, primary screen | post-Golgi transport phenotypic cell assay | inhibition, % at 10 µM | hit rate 0.9% among 98,000 | AID 739, 2007;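 further: yeast cells grown in 1536-well plates; yeast grown about 18 h at 30C before absorbance read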
CYP2C9 act: human CYP2C9 activators, primary screen, biochemical, luminescence; Cytochrome P450 2C9 (Homo sapiens), P11712; recombinant CYP2C9, luciferin-H conversion; hits give high values; factor 1 = untreated enzyme, 0 = blocked; hit rate 1.4% among 96,000; activation factor at 5 µM; AID 1024, 2008;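 active means activation factor of 2 or more for CYP2C9 at a 5 µM dose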;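 further: 0 = sulfaphenazole-blocked wells and 1 = vehicle-only wells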
Target sequence (P11712 whole entry, looked up): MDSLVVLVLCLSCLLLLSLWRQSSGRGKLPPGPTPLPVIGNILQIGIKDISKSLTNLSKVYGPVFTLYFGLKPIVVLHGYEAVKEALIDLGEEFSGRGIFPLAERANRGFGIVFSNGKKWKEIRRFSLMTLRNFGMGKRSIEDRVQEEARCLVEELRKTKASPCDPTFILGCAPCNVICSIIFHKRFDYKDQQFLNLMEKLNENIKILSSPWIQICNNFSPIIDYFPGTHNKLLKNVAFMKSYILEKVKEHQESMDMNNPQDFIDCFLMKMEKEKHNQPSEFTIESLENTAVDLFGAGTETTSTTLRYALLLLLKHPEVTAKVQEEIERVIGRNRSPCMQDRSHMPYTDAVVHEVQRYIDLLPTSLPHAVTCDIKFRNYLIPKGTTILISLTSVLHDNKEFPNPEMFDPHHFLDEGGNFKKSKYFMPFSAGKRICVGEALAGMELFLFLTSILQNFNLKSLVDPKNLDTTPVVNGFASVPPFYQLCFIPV
CYP2C19 activ: human CYP2C19 activators, primary screen, biochemical, luminescence | recombinant CYP2C19, luciferin-H EGE luminescence; hits give high values; 0 = fully inhibited enzyme, 1 = untreated enzyme | Cytochrome P450 2C19 (Homo sapiens), P33261 | activation factor at 5 µM | 96,000 tested, under 10 active;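 active means activation factor of at least 2 at 5 µM in the primary screen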;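 further: 0 = wells with 2.5 mM tranylcypromine and 1 = vehicle-only wells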
CYP2C9 inh: blockers of cytochrome P450 2C9 activity – biochemical, luminescence, ADME assay, primary screen. CYP2C9 Supersomes, luciferin-H conversion. inhibition, % at 5 µM. hit rate 20% among 96,000. P11712;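 active means blocking of liver enzyme CYP2C9 beyond about 50% at 5 µM, limit read from the data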
PostGolgi ctrl: growth inhibition of yeast control strain, primary screen, counter-screen for post-Golgi transport modulator project; inhibition, % at 10 µM; AID 738, 2007; efflux-deficient yeast background strain, growth absorbance A615, 16 h; hit rate 5% among 98,000
* hit, by the source's call; / = not tested or not shown. This is a sample that favours compounds with a hit; in the whole collection about 32% have one here. Unless noted, no stated cut-off is given here; in the data, active means inhibition above about 30%; inactive means the rest.

SMILES | CYP2C19 inh | PostGolgi yeast | CYP2C9 act | CYP2C19 activ | CYP2C9 inh | PostGolgi ctrl
O=c1c(Cc2ccc(F)cc2)c(O)ccn1Cc1ccc(Cl)cc1Cl | 4 | 16 | 1.1 | 1 | -7 | -5
Cc1nc(SCC(=O)NC(C)c2ccccc2)c2oc3ccccc3c2n1 (stereo unspecified) | 64* | 3 | 0.2 | 0.4 | 80* | 14
COc1ccc(N=C2C(=O)Nc3c(C)cccc32)cc1 | -2 | -4 | 0.9 | 1 | 5 | -1
CCCn1c(N2CCN(Cc3cccc(C)c3)CC2)nc2c1c(=O)[nH]c(=O)n2C | 90* | 6 | 1 | 0.1 | -3 | -1
COc1ccc(-c2nc(-c3cccc(C)c3)nc(Cl)c2C#N)cc1 | 4 | -1 | 0.3 | 1 | 69* | 6
Cc1ccc(Cn2c(N3CCCCCC3)nc3c2c(=O)[nH]c(=O)n3C)cc1 | 3 | 6 | 1 | 1 | 0 | 43*
O=C(Nc1cccnc1)C1(c2ccccc2)CCCC1 | 52* | -1 | 0.5 | 0.5 | 45 | 3
Cc1cccc(C)c1NC(=O)CSc1nc(COc2ccccc2)nc2ccccc12 | 66* | 11 | 0.1 | 0.3 | 90* | 10
CCOC(=O)c1sc(NC(=O)CSc2ccccn2)c(C#N)c1C | -12 | -12 | 1.1 | 1.1 | -8 | 7
CCCCc1nc(NCCNC(=O)c2ccccc2)c(C#N)c2c1CSC(C)(C)C2 | 1 | 15 | 0.7 | 1 | 33 | 99*
COc1ccc(CCNC(=O)Cn2nnc(-c3cccc(OC)c3OC)n2)cc1OC | 43 | -3 | 0.8 | 0.6 | 22 | -5
COc1ccc(CNC(=O)c2ccc(NC(=O)CC3SC(N4CCCCC4)=NC3=O)cc2)cc1 (stereo unspecified) | 3 | 16 | 0.8 | 1 | 24 | 11
Cc1ccc(C2CC(=O)C=C(O)C2)cc1 (stereo unspecified) | 9 | -3 | 0.5 | 0.9 | 47 | -2
O=C(NCc1cccnc1)c1ccc(=O)oc1 | -11 | -1 | 1 | 1.1 | -3 | 4
COc1ccc(-c2nnc(NC(=O)c3ccc(S(=O)(=O)N4CCCc5ccccc54)cc3)o2)cc1 | -1 | 2 | 0.5 | 1 | 54* | 20
Cc1nc2ccc(-c3ccccc3)cc2o1 | 9 | 0 | 1 | 0.9 | 1 | -5
Clc1ccccc1CSc1nnc(-c2ccccn2)n1Cc1ccco1 | 0 | 0 | 0.9 | 1 | 7 | 13
CCCn1c(N)c(C(=O)CSc2nnc(C3CC3)n2Cc2ccccc2)c(=O)[nH]c1=O | 0 | -1 | 0.4 | 1 | 59* | 2
CC(=O)c1c(C)nc2ccc(Br)cc2c1C(=O)O | 4 | 4 | 0.8 | 1 | 15 | 2
O=C(Nc1ccccc1F)c1ccc(S(=O)(=O)NCC2CCCO2)cc1 (stereo unspecified) | -1 | -3 | 0.9 | 1 | 9 | 5
COc1ccc2nc(-c3ccco3)c(-c3ccco3)nc2c1 | 35 | 13 | 0.4 | 0.7 | 56* | 11
CCN(CC)S(=O)(=O)c1ccc(NS(=O)(=O)c2cccc(C)c2)cc1 | 40 | 0 | 0.1 | 0.6 | 91* | -3
Cc1oc(-c2cccs2)nc1CS(=O)CC(=O)NC1CCCCCC1 (stereo unspecified) | 8 | 1 | 0.9 | 0.9 | 14 | -1
COC(=O)c1ccc(NC(=O)CSc2nccn2CCc2ccccc2)cc1 | 76* | -7 | 0.5 | 0.2 | 50* | 30
C/C(=N\OC(=O)c1ccc(C)cc1)c1sc(C)nc1C | 0 | -10 | 1.1 | 1 | -13 | 3
SMILES | CYP2C19 inh | PostGolgi yeast | CYP2C9 act | CYP2C19 activ | CYP2C9 inh | PostGolgi ctrl
COc1ccccc1C1CC(c2ccc(Cl)cc2)Nc2nc(N)nn21 (stereo unspecified) | 50* | -3 | 1 | 0.5 | 1 | 24
O=C(NCCc1ccc(Cl)cc1)C1CCN(S(=O)(=O)c2cccc3nonc23)CC1 | 26 | -9 | 2.5* | 0.7 | -151 | -1
O=C(COc1ccc(F)cc1Br)N1CCc2ccccc21 | 20 | 1 | 1 | 0.8 | -2 | 1
CO/N=C/C(=N\Nc1ccc(OC)cc1)C(=O)c1ccc(OC)cc1 | 32 | -8 | 0.3 | 0.7 | 68* | 4
CC1(C)CC(=O)C2=C(C1)N(C1CCCCC1)C(=O)C2(O)C(F)(F)F (stereo unspecified) | 20 | 5 | 1 | 0.8 | 0 | 17
Cc1cc(C)nc(N2CCCC(C(=O)Nc3cc(F)ccc3C)C2)n1 (stereo unspecified) | 65* | 3 | 1.3 | 0.4 | -26 | 30*
CS(=O)(=O)N1CCc2cc(S(=O)(=O)N3CCN(Cc4ccc5c(c4)OCO5)CC3)ccc21 | 10 | 0 | 0.9 | 0.9 | 12 | 6
CCCc1nc(N2CCOCC2)c2sc(=S)n(-c3ccccc3)c2n1 | 7 | -4 | 0.7 | 0.9 | 27 | -1
CCS(=O)(=O)c1ccc(C(=O)Nc2cccc(Cl)c2)c(Cl)c1Cl | 0 | 3 | 1.3 | 1 | -30 | -5
Cc1nn(-c2ccccc2)c2sc(C(=O)C(C#N)c3ccccn3)cc12 (stereo unspecified) | 9 | / | 0.6 | 0.9 | 37 | /
O=C(c1ccco1)N1CCN(c2ccccc2F)CC1 | 14 | -1 | 1.2 | 0.9 | -16 | -1
Cc1cccc(NC(=O)CSc2nc(COc3ccccc3)nc3ccccc23)c1C | 39 | 13 | 0.1 | 0.6 | 90* | 3
Cc1ccc(C2CC(c3cccc(C)c3)n3ncnc3N2)cc1 (stereo unspecified) | 96* | 5 | 0.4 | 0 | 57* | 0
CCCCNC(=O)C1c2ccccc2C(=O)N(c2ccc(OC)cc2)C1c1ccc(OC)cc1 (stereo unspecified) | 14 | -2 | 0.6 | 0.9 | 42 | 7
Cc1ccc(C(O)c2nc3ccccc3n2C(C)C)cc1 (stereo unspecified) | 92* | 13 | 0.5 | 0.1 | 48 | 9
COc1ccc(N(CC(=O)NCCC2=CCCCC2)S(C)(=O)=O)cc1 | 57* | -2 | 0.3 | 0.4 | 69* | 1
O=C(O)CC1Sc2ccccc2NC1=O (stereo unspecified) | -12 | 27 | 1.4 | 1.1 | -36 | -6
c1ccc(Cn2nnc3c(N4CCCC4)ncnc32)cc1 | 21 | 13 | 0.8 | 0.8 | 20 | -3
CNC(=O)COc1ccc(-c2nn(C)c(=O)c3ccccc23)cc1 | -2 | -6 | 1 | 1 | -4 | 12
COc1cc2c(cc1NC(=O)CSc1nc3ccccc3[nH]1)oc1ccccc12 | 21 | 2 | 0.6 | 0.8 | 41 | 74*
O=C1c2ccccc2C(=O)N1CSc1nnnn1-c1ccccc1 | 83* | -5 | 2.1* | 0.2 | -109 | 6
Cn1cc(C(=O)Nc2ccc(F)c(F)c2)cn1 | -6 | -4 | 1.1 | 1.1 | -13 | -2

Screening data deposited in PubChem BioAssay by several laboratories.
